Measurements reported in PMC13083723 (Patterns, 2026).
The campaign covered roughly 5,400 compounds. About 190 (3.5%) showed an effect of 50% or more. Shown is part of a subset that was picked to be rich in strong results.

These compounds were tested on Vero-E6 (assay: primary screen, phospholipidosis by LipidTOX staining; higher = more effect of the substance). Settings: 10 µM.
Summary of the method: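 Single-concentration screen at 10 μM, with DMSO 0.1 v/v % and amiodarone 10 μM as controls. Read-out is LipidTOX Red phospholipid staining, which tolerates aldehyde fixation, in Vero-E6 cells.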
COc1cc(C(=O)NCC2(N(C)C)CCCC2)cc(OC)c1OCc1ccccc1 showed a result_ITMP of 25.4%.
In the case of Cc1onc(-c2ccccc2)c1C(=O)NC1C(=O)N2[C@@H]1SC(C)(C)[C@@H]2C(=O)[O-] (stereo partly shown), the result_ITMP was -4.06%.
For CC[C@H](CC[C@@H](C)[C@H]1CC[C@H]2[C@@H]3CC=C4C[C@@H](O)CC[C@]4(C)[C@H]3CC[C@]12C)C(C)C, the result_ITMP was 1.55%.
With OC[C@@H](O)[C@@H](O)CO the result_ITMP was -7.96%.
O=C(O)c1ccccc1NC(=O)N1CCC(c2ccccc2C(F)(F)F)CC1 gave a result_ITMP of -0.92%.
Work on CCCCCCCCCC(=O)OCCN1CCN(CCCN2c3ccccc3Sc3ccc(C(F)(F)F)cc32)CC1 yielded a result_ITMP of 5.56%.
C=C[C@@]1(C)CC(=O)[C@]2(O)[C@@]3(C)[C@@H](O)CCC(C)(C)[C@@H]3[C@H](O)[C@H](OC(C)=O)[C@@]2(C)O1 gave a result_ITMP of -2.23%.
CCN(CC)CCCCNc1ncc2cc(-c3c(Cl)cccc3Cl)c(NC(=O)NC(C)(C)C)nc2n1 was tested, and the result_ITMP was 69.2%.
With Cc1ncc(-c2csc(NC(=N)N)n2)[nH]1 the result_ITMP was -2.01%.
For c1ccc(Cn2c(-c3ccc(OC[C@H](C4CCNCC4)n4c(-c5ccccc5)nc5ccccc54)cc3)nc3ccccc32)cc1, the result_ITMP was 13.3%.
Work on CC(CN(C)C)CN1c2ccccc2Sc2ccccc21 (stereo not shown) [R4A_0005516_001 / SPE_A49225603] yielded a result_ITMP of 81.1%.
In the case of Cc1ccc(C(=O)N(CCCN)[C@@H](c2oc3cc(Cl)ccc3c(=O)c2Cc2ccccc2)C(C)C)cc1, the result_ITMP was 92.7%.
For COc1ccc(C(=O)/C(Cc2cc(OC)c(OC)c(OC)c2)=C(\C(=O)[O-])c2ccc3c(c2)OCO3)cc1, the result_ITMP was -3.57%.
With CC(C)(CO)[C@@H](O)C(=O)NCCC(=O)[O-] the result_ITMP was 1.43%.
In the case of O=C(N[C@H]1CN2CCC1CC2)c1ccc(Cl)cc1, the result_ITMP was -0.98%.
In the case of CCN(CCO)CCCOc1ccc2c(Nc3cc(CC(=O)Nc4cccc(F)c4)n[nH]3)ncnc2c1, the result_ITMP was -2.36%.
Compound O=C(NC1CCN(CCCCC2(C(=O)NCC(F)(F)F)c3ccccc3-c3ccccc32)CC1)c1ccccc1-c1ccc(C(F)(F)F)cc1 has a result_ITMP of 62.5%.
Compound CC(CN(C)C)CN1c2ccccc2Sc2ccccc21 (stereo not shown) [R4A_0005516_001 / SPE_M58473998] has a result_ITMP of 17.1%.
Compound N=C(N)Nc1nc(CSCCN/C=N/S(=O)(=O)c2ccc(Br)cc2)cs1 has a result_ITMP of 0.59%.
In the case of CC(=O)c1ccc2c(c1)C(=O)C1(CC1)O2, the result_ITMP was 0.63%.
Compound COc1ccc(COc2ccc(Cc3cnc(N)nc3N)cc2OC)cc1 has a result_ITMP of -3.18%.
CNC(=O)c1nn(C)c2c1C(C)(C)Cc1cnc(Nc3ccc(N4CCN(C)CC4)cc3)nc1-2 showed a result_ITMP of 54.6%.
CCCn1c(=O)c2nc(C3CCCC3)[nH]c2n(CCC)c1=O was tested, and the result_ITMP was 9.14%.
With C=CC(=O)N1CCC(Oc2cc3c(Nc4ccc(Cl)c(Cl)c4F)ncnc3cc2OC)CC1 the result_ITMP was 35.1%.
Compound NC(N)=NCCNS(=O)(=O)c1cccc2cnccc12 has a result_ITMP of -3.17%.
For CCC(C)[C@H]1O[C@]2(C=C[C@@H]1C)C[C@@H]1C[C@@H](C/C=C(\C)[C@@H](OC3C[C@H](OC)C(O[C@H]4C[C@H](OC)[C@@H](O)[C@H](C)O4)[C@H](C)O3)[C@@H](C)/C=C/C=C3\CO[C@@H]4[C@H](O)C(C)=C[C@@H](C(=O)O1)[C@]34O)O2 (stereo partly shown), the result_ITMP was -3.77%.
In the case of CC[C@H]1[C@@H](O)[C@@H]2[C@H](CC[C@]3(C)[C@@H]([C@H](C)CCC(=O)O)CC[C@@H]23)[C@@]2(C)CC[C@@H](O)C[C@@H]12, the result_ITMP was -0.78%.
In the case of OC[C@H]1O[C@@H]2O[C@H]3[C@H](O)[C@@H](O)[C@@H](O[C@H]4[C@H](O)[C@@H](O)[C@@H](O[C@H]5[C@H](O)[C@@H](O)[C@@H](O[C@H]6[C@H](O)[C@@H](O)[C@@H](O[C@H]7[C@H](O)[C@@H](O)[C@@H](O[C@H]8[C@H](O)[C@@H](O)[C@@H](O[C@H]1[C@H](O)[C@H]2O)O[C@@H]8CO)O[C@@H]7CO)O[C@@H]6CO)O[C@@H]5CO)O[C@@H]4CO)O[C@@H]3CO, the result_ITMP was -4.2%.
In the case of O=C(NCCN1CCC2(CC1)C(=O)NCN2c1cccc(F)c1)c1ccc(F)c(F)c1, the result_ITMP was 60.1%.
Work on CCN(CC)C(=S)[S-] yielded a result_ITMP of -6.15%.
O=C1CN(/N=C/c2ccc(-c3ccc([N+](=O)[O-])cc3)o2)C(=O)[N-]1 was tested, and the result_ITMP was -3.77%.
CCCN1C[C@@H](NS(=O)(=O)N(CC)CC)C[C@@H]2Cc3c(O)cccc3C[C@H]21 was tested, and the result_ITMP was 0.96%.
Work on C=C1/C(=C\C=C2/CCC[C@]3(C)[C@@H]([C@H](C)CCCC(O)(C(F)(F)F)C(F)(F)F)CC[C@@H]23)C[C@@H](O)C[C@@H]1O yielded a result_ITMP of 0.82%.
For COC(=O)C1=C(C)NC(C)=C(C(=O)O[C@H]2CCN(Cc3ccccc3)C2)[C@H]1c1cccc([N+](=O)[O-])c1, the result_ITMP was 21.2%.
